Results on 13 compounds are retold here after PubChem BioAssay (NCI).

Among the test systems are DU-145 prostate; K-562 leukemia; MALME-3M melanoma; MDA-MB-231 breast; RXF 393 renal; SF-268 CNS; SF-295 CNS; SF-539 CNS; UACC-257 melanoma; M14 melanoma.
Holding throughout (experiment): NCI-60 one-dose screen, 48 h (100 = growth as untreated, 0 = no growth, -100 = all killed)
Holding throughout (settings): 10 µM unless noted

This is part of a sample that, as a whole, favours compounds with a hit. Of some 83,000 tested, about 20% had one in any assay.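 Note: values are percent growth. 100 is the growth of untreated cells, values between 100 and 0 indicate rising inhibition; between -100 and 0 indicates cell death.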 Unmarked numbers belong to inactive results. Activity calls are given as the source filed them. How the source made its calls: active means growth percent below 10; inactive means the rest.

As for `CC(=O)O[C@H]1CC[C@]2(C)[C@H]3CC[C@@H]4[C@H]5[C@H](C(C)C)CC[C@]5(C(=O)OCC(CO)(CO)N=C(N)N)CC[C@@]4(C)[C@]3(C)CC[C@H]2C1(C)C`, the growth in the assay on DU-145 prostate was 37.4%; in the assay on K-562 leukemia it was -26.7% (active); in the assay with MALME-3M melanoma, 17%; with MDA-MB-231 breast, 42.1%; in the assay on RXF 393 renal, 40.6%; with SF-268 CNS it was 77.6%. Also, the growth in the assay with SF-295 CNS was 100%; in the assay on SF-539 CNS, 86.4%; in the assay on UACC-257 melanoma, 90.2%; in the assay on M14 melanoma, 73.4%.
For the compound `COc1ccc(-c2nn(-c3ccccc3)cc2/C=C/C(=O)OCc2cn(-c3ccc(F)c(Cl)c3)nn2)cc1`, the growth in the assay with DU-145 prostate is 97.2%; in the assay with K-562 leukemia, 69.7%; in the assay on MALME-3M melanoma, 59%; in the assay with MDA-MB-231 breast, 56.9%; in the assay on RXF 393 renal, 68.4%; with SF-268 CNS it was 77.4%. For the same compound, the growth is 97.3% in the assay with SF-295 CNS, 98.7% in the assay on SF-539 CNS, 92.9% in the assay on UACC-257 melanoma and 97.6% with M14 melanoma.
With `C=C1CC2(OC1=O)C(=O)N(CCCCCCCCCCCCN1C(=O)C3(CC(=C)C(=O)O3)c3ccccc31)c1ccccc12` (stereo not given), the growth was 98.7% in the assay on DU-145 prostate; 6.7% (active) with K-562 leukemia; 75.5% in the assay on MALME-3M melanoma; 55.8% in the assay with MDA-MB-231 breast; 52.8% with RXF 393 renal; 93% in the assay with SF-268 CNS. Also, the growth is 97.6% with SF-295 CNS, 87.3% in the assay on SF-539 CNS, 94.9% in the assay on UACC-257 melanoma and 79.4% in the assay on M14 melanoma.
As to `Cn1c2ccccc2c2c3[nH]c(=O)[nH]c(=O)c3c3c4ccccc4n(C)c3c21`, the growth in the assay with DU-145 prostate was 29.2%; with K-562 leukemia, 56.1%; in the assay with MALME-3M melanoma, 20%; in the assay with MDA-MB-231 breast it was 46%; with RXF 393 renal it was 6.48% (active); in the assay on SF-268 CNS it was 32.4%. In addition, the growth was 69.6% with SF-295 CNS, 39.5% in the assay on SF-539 CNS, 78.1% with UACC-257 melanoma and 31.8% in the assay on M14 melanoma.
For the compound `CSc1[nH]c2ncnc(N)c2c1C#N`, the growth with DU-145 prostate was 101%; in the assay on K-562 leukemia, 84.6%; in the assay with MALME-3M melanoma, 107%; in the assay with MDA-MB-231 breast, 98.8%; with RXF 393 renal, 151%; in the assay on SF-268 CNS, 113%. Moreover, the growth is 105% in the assay with SF-295 CNS, 96.3% in the assay with SF-539 CNS, 124% with UACC-257 melanoma and 95.1% in the assay on M14 melanoma.
Consider `CCN(CC)Cc1cc(Nc2c3ccccc3nc3cc(Cl)ccc23)ccc1O`, for which the growth with DU-145 prostate is -16.2% (active); with K-562 leukemia, -40.8% (active); in the assay on MALME-3M melanoma it was -91.4% (active); with MDA-MB-231 breast it was -65.2% (active); in the assay on RXF 393 renal, -91.4% (active); with SF-268 CNS, -76.9% (active). In addition, the growth with SF-295 CNS is -38.3% (active); in the assay with SF-539 CNS it was -100% (active); with UACC-257 melanoma it was -94.8% (active); with M14 melanoma, -99.6% (active).
`COc1cc(NCCCCCN=C(N)NC(N)=NC(C)C)c2ncccc2c1`: the growth is 104% in the assay on DU-145 prostate; 26.1% in the assay with K-562 leukemia; -19.2% (active) with MALME-3M melanoma; 22% in the assay on MDA-MB-231 breast; 131% in the assay with RXF 393 renal; 29% in the assay with SF-268 CNS. Further, the growth with SF-295 CNS is 98.3%; with SF-539 CNS, 44.9%; in the assay with UACC-257 melanoma, -8.06% (active); in the assay with M14 melanoma it was 67.7%.
Turning to `COc1c(Cl)cc(Cl)cc1Cl`, the growth in the assay on DU-145 prostate is 111%; with K-562 leukemia, 96.2%; with MALME-3M melanoma, 143%; in the assay with MDA-MB-231 breast it was 92.2%; in the assay with RXF 393 renal it was 121%; in the assay on SF-268 CNS, 107%. Further, the growth was 103% in the assay with SF-295 CNS, 111% with SF-539 CNS, 122% in the assay with UACC-257 melanoma and 116% in the assay on M14 melanoma.
For `Cc1cc(N/N=C/c2nc(-c3ccc(Cl)cc3)oc2C)c2cc(Cl)ccc2n1`, the growth with DU-145 prostate was 34.3%; with K-562 leukemia, -15.8% (active); in the assay with MALME-3M melanoma, -14.2% (active); with MDA-MB-231 breast, 63.8%; in the assay on RXF 393 renal, 83.3%; in the assay with SF-268 CNS, 74.8%. Also, the growth is 98.6% in the assay with SF-295 CNS, 69.5% with SF-539 CNS, 101% in the assay on UACC-257 melanoma and 8.84% (active) with M14 melanoma.
For the compound `O=C(O)c1cn(C2CC2)c2cc(N3CCN(Cc4nc5c(cnn5-c5ccc([N+](=O)[O-])cc5)c(=O)[nH]4)CC3)c(F)cc2c1=O`, the growth was 110% with DU-145 prostate; 92.6% in the assay on K-562 leukemia; 98.1% in the assay with MALME-3M melanoma; 92.4% with MDA-MB-231 breast; 107% in the assay on RXF 393 renal; 96.4% in the assay on SF-268 CNS. Further, the growth in the assay with SF-295 CNS is 105%; in the assay with SF-539 CNS, 97.8%; with UACC-257 melanoma, 106%; in the assay with M14 melanoma it was 102%.
Turning to `O=C(/C=C/c1ccc(Cl)cc1)c1ccc(O)c(CN2CCN(c3cc4c(cc3F)c(=O)c(C(=O)O)cn4C3CC3)CC2)c1`, the growth is 63.5% with DU-145 prostate; 50.7% in the assay on K-562 leukemia; 59.8% in the assay on MALME-3M melanoma; 77.2% with MDA-MB-231 breast; 45.4% in the assay on RXF 393 renal; 42% in the assay on SF-268 CNS. For the same compound, the growth in the assay with SF-295 CNS was 45%; in the assay with SF-539 CNS, 53.5%; with UACC-257 melanoma, 90.2%; in the assay on M14 melanoma, 52.6%.
`CCCCCCNC(=O)Oc1ccc(/C(=C(\C)c2ccccc2)c2ccc(OCCN(CC)CC)cc2)cc1`: the growth was 87.7% in the assay with DU-145 prostate; 2.08% (active) in the assay on K-562 leukemia; 33% with MALME-3M melanoma; 68.9% in the assay with MDA-MB-231 breast; 32.7% with RXF 393 renal; 55.8% in the assay with SF-268 CNS. Further, the growth was 83.1% in the assay on SF-295 CNS, 50% with SF-539 CNS, -1.51% (active) in the assay on UACC-257 melanoma and -40.1% (active) in the assay on M14 melanoma.
For the compound `CCc1ccc(C(c2ccc(CC)cc2)C(Cl)(Cl)CCl)cc1`, the growth with DU-145 prostate is 110%; with K-562 leukemia, 106%; in the assay on MALME-3M melanoma it was 96.6%; in the assay with MDA-MB-231 breast, 88.7%; with RXF 393 renal it was 131%; with SF-268 CNS it was 93.7%. Besides, the growth in the assay with SF-295 CNS was 105%; in the assay with SF-539 CNS, 96.3%; in the assay on UACC-257 melanoma it was 110%; with M14 melanoma it was 100%.
